# Vif imaging = HIV Vif self-association inhibitors, primary screen, imaging, HEK293T, single point | 340,000 tested, 0.35% active | inhibition, % at 7.49 µM | HEK293T cells, Vif self-association by quenched fluorescence, 24 h; in the data active = inhibition above about 50%, passing the limit was not always enough
# Neddyl block = inhibitors of cullin neddylation, primary screen, biochemical, TR-FRET, uHTS, NAE and Ubc12. NEDD8-conjugating enzyme Ubc12 (Homo sapiens) + NEDD8-activating enzyme E1 regulatory …. 360,000 tested, 0.58% active. inhibition, % at 25 µM; in the data active = inhibition above about 36%
# Target sequence (P61081 whole entry, looked up): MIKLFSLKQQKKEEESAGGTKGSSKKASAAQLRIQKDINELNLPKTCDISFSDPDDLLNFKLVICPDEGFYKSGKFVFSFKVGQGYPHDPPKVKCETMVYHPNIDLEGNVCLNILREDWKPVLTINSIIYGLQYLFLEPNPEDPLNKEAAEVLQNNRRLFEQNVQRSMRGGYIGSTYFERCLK
# Target sequence (Q13564 whole entry, looked up): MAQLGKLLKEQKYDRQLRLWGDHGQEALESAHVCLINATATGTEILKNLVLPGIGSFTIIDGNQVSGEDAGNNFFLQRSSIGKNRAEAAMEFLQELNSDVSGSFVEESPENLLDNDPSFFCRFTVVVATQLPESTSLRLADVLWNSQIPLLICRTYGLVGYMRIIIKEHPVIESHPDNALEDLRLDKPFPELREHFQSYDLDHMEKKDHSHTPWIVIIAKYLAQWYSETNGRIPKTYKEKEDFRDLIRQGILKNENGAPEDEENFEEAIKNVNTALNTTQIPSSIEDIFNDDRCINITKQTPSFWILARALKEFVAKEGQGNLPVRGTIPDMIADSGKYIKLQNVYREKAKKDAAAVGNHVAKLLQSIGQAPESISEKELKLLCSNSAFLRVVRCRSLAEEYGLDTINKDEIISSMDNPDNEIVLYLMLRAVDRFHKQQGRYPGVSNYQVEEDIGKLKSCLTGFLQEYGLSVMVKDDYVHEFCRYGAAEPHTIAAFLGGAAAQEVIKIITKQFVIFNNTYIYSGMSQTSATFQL
# GSIS activator = GLuc luminescence reporter in INS-1E cells, primary screen for activators of glucose-dependent secretion of insulin; INS-1E GLuc reporter insulin secretion, 2-3 h; activation, % at 16.6 µM; 370,000 tested, 0.61% active;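 active = lowest replicate activation of at least 40%, so every replicate reaches that level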;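 note: 0% = median of neutral control wells and 100% = median of IBMX positive control wells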
# dFosB activator = activators of delta FosB homodimer, primary screen, biochemical, fluorescence polarization, TAMRA-CDK5 oligo, single point; Protein FosB (Mus musculus), P13346; purified delta FosB; percent of positive-control signal above neutral wells; 340,000 tested, 0.99% active; AID 493131, 2011; activation, % at 25 µM;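 active = mean activation above about 17%, with every replicate also reaching it, limit read from the data, passing the limit was not always enough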
# A1 inh = caspase 3/7 activation in MEF A1-2A-BIM cells, primary screen, A1 inhibitor project, cell-based, luminescence, HTS; caspase activation, % (test concentration not listed); Caspase-Glo 3/7 luminescence, 3 h; percent of clofoctol response, vehicle zero; 330,000 tested, 0.066% active;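 active = over half of replicate activation scores above 10%, or exactly half above 10 with the replicate mean above 10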
# Starred values were filed as active, the others as inactive; u = inconclusive; x = no result given. In the library only some 1.9% were active in any assay of this set; here they are far more common.
SMILES,Vif imaging,Neddyl block,GSIS activator,dFosB activator,A1 inh
CC(=O)N1[C@H](CO)[C@H](c2ccccc2)[C@H]1CN(CC(C)C)C(=O)c1ccccn1,x,x,4,x,x
CCS(=O)(=O)Nc1ccc(C2=NN(C(=O)c3ccco3)C(c3ccco3)C2)cc1 (stereo unspecified),x,20,16,-11,0
C[C@@H]1CN([C@@H](C)CO)C(=O)Cc2cc(NC(=O)Nc3ccc(F)cc3)ccc2O[C@@H]1CN(C)S(=O)(=O)c1ccc(F)cc1,x,x,-3,x,x
COc1ccc(/C=C2\SC(=N)N(c3ccc(F)cc3)C2=O)cc1OC,1,2,30,45*,0
COc1ccc2c3c(n(C)c2c1)[C@H](CO)N(C(=O)Nc1ccc(F)cc1)CC31CN(C(=O)NC(C)C)C1,x,x,-24,x,x
Cc1ccc2c(c1)C(=O)CCN2,51*,9,23,2,-1
O=C1/C(=C/c2ccc(N3CCCC3)cc2)NC(=S)N1C1CC1,54*,-138,x,-3,0
O=C1C=CC(=O)c2c(O)c(N3CCN(CCOCCO)CC3)c(Br)c(O)c21,72*,-14,x,-13,x
C[C@@H]1CN([C@@H](C)CO)C(=O)c2cc(-c3ccc(F)cc3)cnc2O[C@H]1CN(C)Cc1ccc(F)cc1,x,x,-11,x,x
COc1ccc2c3c(n(C)c2c1)[C@H](CO)N(Cc1ccccc1F)CC31CCN(CC2CC2)CC1,x,x,-5,x,x
Cc1[nH]ccc(=O)c1Cc1c(Cl)cccc1Cl,9,-1,8,-7,0
CC(Oc1ccccc1)C(=O)N1CCN(c2ccc(N3CCCCC3)nn2)CC1 (stereo unspecified),3,46*,-8,4,1
CC(C)CC(=O)Nc1cccc(-c2nc3ncccc3o2)c1,-13,x,41*,-24,1
CC(C)CC#Cc1cnc2c(c1)C(=O)N([C@@H](C)CO)C[C@@H](C)[C@H](CN(C)C(=O)C1CCOCC1)O2,x,x,2,x,x
O=c1c2cc(F)ccc2sn1-c1ccccc1Cl,-4,-26,202*,x,x
CCOC(=O)C[C@@H](C#N)NC(=O)[C@@H]1CCCN1C(=O)[C@@H](NC(=O)c1ccc(N)c(Cl)c1)C(C)(C)C,76*,1,-12,x,x
CCC(=O)Nc1ccc2c(c1)OC[C@@H](C)N(C(=O)CC)C[C@@H](C)[C@H](OC)CN(C)C2=O,x,x,12,x,x
Cc1cc(C)c(NC(=O)Cn2nnc(C(=O)NCc3cccs3)c2N)c(C)c1,3,1,x,12,1
CCC(C)C(NC(=O)OC(C)(C)C)C(=O)NC(C(=O)NC(C)C(N)=O)C(C)C (stereo unspecified),3,-8,12,3,0
O=C(Nc1ccc2c(c1)OCO2)N[C@H]1CC[C@@H](CC(=O)N2CCN(c3ccccc3)CC2)O[C@@H]1CO,x,x,4,x,x
O=C(CCc1nc2ccccc2c(=O)[nH]1)NCCN1C(=O)S/C(=C\c2ccccc2Cl)C1=O,-5,-8,10,2,1
Cc1ccnc(NS(=O)(=O)c2ccc(NC(=O)Cc3ccccc3)cc2)n1,11,6,28,2,-4
NC(=O)CC(NC(=O)c1ccc(Br)cc1)c1ccc(NCc2ccc(F)c(F)c2)c([N+](=O)[O-])c1 (stereo unspecified),3,-25,9,9,1
CCC(C)(CC(=O)Nc1nccs1)c1ccccc1 (stereo unspecified),-3,2,41*,-4,1
Cc1ncc(N=Nc2ccc(F)cc2)c(-c2ccc(Cl)cc2)n1,u,-9,59*,3,-1
SMILES,Vif imaging,Neddyl block,GSIS activator,dFosB activator,A1 inh
Cc1cc(N/N=C/c2ccc(Cl)cc2)nc(NCc2ccccc2)n1,-4,24,-28,53*,0
O=C(Nc1ccc(N2CCCC2)cc1)c1ccccc1[N+](=O)[O-],3,-31,-5,25*,-1
O=C1C(=Cc2cccn2-c2ccccc2)C(=O)c2ccccc21,11,-6,72*,-4,-1
CS(=O)(=O)c1ccc(-c2nnn(CC(N)=O)n2)cc1,-4,10,11,2,0
COc1cc(/C=C2\SC(=S)N(NC(=O)c3ccncc3)C2=O)ccc1O,-1,-43,-19,33*,0
Cc1cccc(S(=O)(=O)Nc2nc3ccccc3nc2NCC2CCCO2)c1 (stereo unspecified),6,28,-7,-7,0
CCN1[C@@H]2c3ccc(C4=CCCCC4)c(=O)n3C[C@H]1[C@H](CO)[C@H]2C(=O)NCCOC,x,x,7,x,x
Cc1cccc(NC(=O)[C@H](Cc2c[nH]c3ccccc23)NC(=O)[C@@H]2Cc3ccccc3CN2)c1,-3,5,x,22*,1
Cc1ccc(C(=O)N/C(=C\c2ccc(-c3cccc([N+](=O)[O-])c3)o2)C(=O)NCCCN(C)C)cc1,0,-29,x,15,0
CCN(CC(=O)Nc1cc(Cl)cc(Cl)c1)CC(=O)NC1CCS(=O)(=O)C1 (stereo unspecified),54*,1,-11,-3,0
CN(/C(=N\S(=O)(=O)c1ccccc1)C(F)(F)F)c1ccccc1,64*,-9,-3,5,0
O=C(C[C@@H]1CC[C@H]2[C@@H](COC[C@H](O)CN2CC2CCCC2)O1)NCc1ccc(Cl)cc1,x,x,-13,x,x
COc1cc(C#CC#CCN2CCCCC2)ccc1O,-5,-10,44*,-2,-3
C/C=C/c1cnc2c(c1)C(=O)N([C@H](C)CO)C[C@@H](C)[C@@H](CN(C)C(=O)CN1CCOCC1)O2,x,x,21,x,x
O=C(Cc1ccccn1)N1CC(=O)N2[C@@H](CO)[C@H](c3ccc(C#CC4CC4)cc3)[C@@H]2C1,x,x,20,x,x
Cc1ccc(S(=O)(=O)N(C)C[C@@H]2OCCCC[C@@H](C)Oc3ccc(NC(=O)Nc4cccc5ccccc45)cc3C(=O)N([C@@H](C)CO)C[C@@H]2C)cc1,x,x,23,x,x
COc1ccc(-c2cc(C(=O)N3CCCCCC3)no2)cc1OC,-4,15,51*,-1,0
COc1ccc(OCc2cnc(Cl)s2)cc1,55*,7,x,-5,-1
CO[C@@H]1CN(C)C(=O)c2cc(NC(=O)NC(C)C)ccc2OC[C@@H](C)N(S(C)(=O)=O)C[C@@H]1C,x,x,2,x,x
COc1ccc2c3c([nH]c2c1)[C@@H](CO)N(C(=O)Nc1ccc(F)cc1)CC31CCN(S(=O)(=O)c2cccc(F)c2)CC1,x,x,-24,x,x
O=C(CNC(=O)c1cccc(Br)c1)N/N=C/c1cc(Br)cc(Br)c1O,-2,18,-2,4,0
COc1ccccc1CNC(=O)C[C@@H]1CC[C@@H]2[C@H](COC[C@@H](O)CN2C(=O)Nc2ccccc2)O1,x,x,-18,x,x
CCCn1c(C)cc(C)c(C#N)c1=O,-6,2,43*,7,0
COc1ccc(/C=N/n2c(-c3n[nH]c4c3CCC4)n[nH]c2=S)cc1OC,-5,12,45*,-7,0
O=c1[nH]c(=S)[nH]c2c1C(c1ccc(Cl)c(Cl)c1)OC(CCc1ccccc1)C2 (stereo unspecified),x,-59,-24,x,x

# Compound activity (PubChem)
